This is part of a sample that, as a whole, favours compounds with a hit. Of some 83,000 tested, about 20% had one in any assay.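 Assay: single dose, 48 h. Readout: percent growth (0 = no net growth; negative = cell death). Active: <10.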 A number with no mark means an inactive call. Activity calls are given as the source filed them.

This note sets out measurements from PubChem BioAssay (NCI).

Among the test systems are NCI-H23 lung; NCI-H226 lung; NCI-H322M lung; HOP-62 NSCLC; NCI-H460 lung; HOP-92 NSCLC; NCI-H522 lung; A549/ATCC NSCLC; 786-0 renal; COLO 205 colon; DU-145 prostate; K-562 leukemia; MALME-3M melanoma; MDA-MB-231 breast; RXF 393 renal; SF-268 CNS; SF-295 CNS; SF-539 CNS; UACC-257 melanoma; M14 melanoma.
What all share (assay): NCI-60 one-dose screen, 48 h (100 = growth as untreated, 0 = no growth, -100 = all killed)
What all share (details): 10 µM unless noted

As for `O=c1[nH]c2ccccc2cc1-c1nc2ccc(Cl)cc2[nH]1`, the growth was 53.5% in the test on NCI-H23 lung; 55.2% in the test with NCI-H226 lung; 50.3% in the test on NCI-H322M lung; 67.2% in the test with HOP-62 NSCLC; 18% in the test on NCI-H460 lung; 7.43% (active) in the test on HOP-92 NSCLC. The growth in the test on NCI-H522 lung is 38.2%; in the test with A549/ATCC NSCLC, 40.1%; in the test on 786-0 renal, 52.8%; in the test on COLO 205 colon it was 52.2%; in the test with DU-145 prostate it was 38.2%; in the test with K-562 leukemia, 13.7%. The growth was 61.7% in the test on MALME-3M melanoma; 44.9% in the test with MDA-MB-231 breast; 63% in the test on RXF 393 renal; 50.7% with SF-268 CNS; -7.79% (active) with SF-295 CNS; 49% in the test on SF-539 CNS. In addition, the growth with UACC-257 melanoma was 91.5%; with M14 melanoma, 40.8%.
As for `NC(=O)CN1C(=O)c2ccccc2C1=O`, the growth is 98.8% with NCI-H23 lung; 101% in the test on NCI-H226 lung; 99.1% with NCI-H322M lung; 101% with HOP-62 NSCLC; 106% with NCI-H460 lung; 96.7% in the test with HOP-92 NSCLC. Also, the growth was 88.3% with NCI-H522 lung; 103% in the test on A549/ATCC NSCLC; 102% in the test with 786-0 renal; 110% with COLO 205 colon; 101% in the test on DU-145 prostate; 96% in the test with K-562 leukemia. Moreover, the growth with MALME-3M melanoma is 97.5%; with MDA-MB-231 breast, 101%; with RXF 393 renal it was 114%; in the test on SF-268 CNS, 97.3%; in the test on SF-295 CNS it was 95.3%; in the test on SF-539 CNS, 106%. For the same compound, the growth with UACC-257 melanoma is 106%; in the test with M14 melanoma it was 102%.
Turning to `C=C(C)[C@@H]1CC[C@]2(C(=O)OCCOCCOCC[P+](c3ccccc3)(c3ccccc3)c3ccccc3)CC[C@]3(C)[C@H](CC[C@@H]4[C@@]5(C)CC[C@H](OC(=O)C(Cl)Cl)C(C)(C)[C@@H]5CC[C@]43C)[C@@H]12`, the growth in the test on NCI-H23 lung was 0.446% (active); with NCI-H226 lung, -2.33% (active); in the test with NCI-H322M lung it was 21%; in the test with HOP-62 NSCLC, 11%; in the test with NCI-H460 lung, -13.3% (active); with HOP-92 NSCLC, -67.5% (active). For the same compound, the growth in the test on NCI-H522 lung is -24.4% (active); in the test with A549/ATCC NSCLC it was 6.87% (active); in the test on 786-0 renal, -85.1% (active); with COLO 205 colon, -83.7% (active); in the test with DU-145 prostate it was 15.5%; in the test on K-562 leukemia it was -20.9% (active). Also, the growth is -82.9% (active) in the test on MALME-3M melanoma; -46.7% (active) in the test with MDA-MB-231 breast; -81.7% (active) in the test on RXF 393 renal; 4.59% (active) in the test on SF-268 CNS; -82.1% (active) with SF-295 CNS; -20.2% (active) with SF-539 CNS. Moreover, the growth is -27.9% (active) with UACC-257 melanoma and -80.9% (active) with M14 melanoma.
For the compound `CCOC(=O)NCCc1nc2c([nH]1)c(=O)n(C)c(=O)n2C`, the growth with NCI-H23 lung was 93.7%; with NCI-H226 lung, 105%; in the test with NCI-H322M lung, 103%; in the test with HOP-62 NSCLC, 115%; with NCI-H460 lung, 106%; in the test with HOP-92 NSCLC, 93.5%. The growth in the test on NCI-H522 lung is 92.5%; with A549/ATCC NSCLC, 104%; with 786-0 renal, 102%; in the test on COLO 205 colon it was 109%; in the test on DU-145 prostate, 107%; with K-562 leukemia, 119%. In addition, the growth in the test with MALME-3M melanoma was 99.2%; in the test with MDA-MB-231 breast, 105%; in the test on RXF 393 renal it was 113%; in the test on SF-268 CNS, 98.5%; with SF-295 CNS it was 103%; in the test with SF-539 CNS, 105%. The growth in the test on UACC-257 melanoma is 113%; with M14 melanoma, 88.8%.
Turning to `Cc1c(C(=O)Nc2nc3ccccc3[nH]2)cnn1-c1ccccn1`, the growth was 101% in the test with NCI-H23 lung; 104% in the test with NCI-H226 lung; 111% in the test on NCI-H322M lung; 107% in the test on HOP-62 NSCLC; 103% in the test with NCI-H460 lung; 135% in the test with HOP-92 NSCLC. Also, the growth was 76.2% with NCI-H522 lung; 86.3% in the test with A549/ATCC NSCLC; 107% with 786-0 renal; 126% in the test on COLO 205 colon; 112% in the test with DU-145 prostate; 93.5% in the test on K-562 leukemia. In addition, the growth is 106% in the test on MALME-3M melanoma; 109% in the test on MDA-MB-231 breast; 105% in the test with RXF 393 renal; 107% with SF-268 CNS; 102% in the test on SF-295 CNS; 98.9% with SF-539 CNS. For the same compound, the growth in the test on UACC-257 melanoma was 82.4%; in the test on M14 melanoma it was 111%.
Consider `c1ccc(Sc2ncccn2)nc1`, for which the growth in the test with NCI-H23 lung was 93%; in the test on NCI-H226 lung, 92.2%; in the test on NCI-H322M lung it was 111%; in the test on HOP-62 NSCLC it was 100%; in the test with NCI-H460 lung, 103%; with HOP-92 NSCLC, 89%. Besides, the growth in the test with NCI-H522 lung is 91.6%; in the test with A549/ATCC NSCLC, 103%; with 786-0 renal, 103%; in the test with COLO 205 colon, 116%; in the test with DU-145 prostate it was 109%; in the test on K-562 leukemia, 90%. In addition, the growth in the test on MALME-3M melanoma is 111%; with MDA-MB-231 breast, 109%; in the test with RXF 393 renal, 110%; in the test with SF-268 CNS, 104%; with SF-295 CNS, 109%; in the test on SF-539 CNS it was 96%. For the same compound, the growth in the test on UACC-257 melanoma and in the test on M14 melanoma was 99.2% in each case.
